From PubChem
NLRP3 yeast inh: NALP3 inflammasome inhibitors in reconstituted yeast, primary screen, luminescence, uHTS | Yeast reconstituted NLRP3/ASC/caspase-1, beta-gal luminescence, 24 h | inhibition, % at 10 µM | actives 0.39% (n = 330,000) | AID 2825, 2010;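 active = inhibition of 50% or more; inactive = inhibition below 50%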;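 note: plate controls were induced DMSO wells for no effect and uninduced yeast grown without galactose for full effect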
TIM10 inh: growth inhibitors of isogenic TIM10 control yeast, primary screen, counter-screen for tim10-1 yeast inhibitor project, luminescence, uHTS; S. cerevisiae TIM10 strain growth, BacTiter-Glo luminescence, 24 h; inhibition, % at 10 µM; actives 1.4% (n = 330,000); AID 463195, 2010;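 active = inhibition of 40% or more at the single tested concentration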;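 note: wild-type TIM10 isogenic control strain grown at permissive 25 °C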
V-ATPase pH: regulators of yeast V-ATPase proton pumping, primary screen, pHLuorin cytosolic pH fluorescence; S. cerevisiae; response, % at 10 µM; actives 0.37% (n = 350,000); AID 504577, 2011; in the data active = response mostly above about 7.3%, no sharp cut-off; inactive = mostly below about 5.4%; note: actives read high
tim23-1 inh: growth inhibitors of tim23-1 mutant yeast, primary screen, luminescence, uHTS. S. cerevisiae tim23-1 growth, BacTiter-Glo luminescence, 24 h. inhibition, % at 20 µM. actives 1.3% (n = 330,000);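 active = growth inhibition of the mutant yeast at or above 50%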;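 note: temperature-sensitive mutant grown at 25 °C; plate controls were DMSO-treated mutant yeast for no effect and medium wells lacking yeast for full effect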
tim10-1 inh: growth inhibitors of tim10-1 mutant yeast, primary screen, luminescence, uHTS; S. cerevisiae tim10-1 ts strain growth, BacTiter-Glo, 24 h; inhibition, % at 20 µM; AID 463190, 2010; actives 2.2% (n = 330,000);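 active = inhibition of at least 40%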;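 note: mutant grown at 25 °C; 0% = DMSO wells with yeast and 100% = wells holding no yeast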
NALP1 yeast inh: NALP1 inflammasome inhibitors in reconstituted yeast, colorimetric, S. cerevisiae, triplicate retest. S. cerevisiae NALP1/ASC/caspase-1 growth, X-gal OD620, 72 h. inhibition, % at 10 µM. actives 0.61% (n = 280,000). AID 2071, 2009; in the data active = inhibition mostly above about 24%, no sharp cut-off; inactive = mostly below about 32%
tim10-1 confirm: growth inhibitors of tim10-1 mutant yeast, confirmation, single concentration, luminescence, S. cerevisiae; actives 56% (n = 7,400); S. cerevisiae tim10-1 ts strain growth, BacTiter-Glo, 24 h; shares compounds with tim10-1 inh; inhibition, % at 20 µM;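 active = inhibition of yeast growth at or above a set limit in either of two repeat tests at 20 µM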;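 note: tim10-1 mutant grown at permissive 25 °C to find synthetic lethal compounds; 0% = DMSO yeast wells and 100% = medium wells without yeast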
An asterisk follows results filed as active. Most compounds without a hit are left out; they make up all but 4.2% or so of the library.

Results for Cc1ccc(C)c(OCCC(=O)OCC(=O)N2CCN(S(=O)(=O)c3ccc(Cl)cc3)CC2)c1 ?
NLRP3 yeast inh: 31; TIM10 inh: 33; V-ATPase pH: -1; tim23-1 inh: 28; tim10-1 inh: 45*; tim10-1 confirm: 29*

Results for COc1ccc(-c2nn(-c3ccccc3)cc2/C=C(\CC(=O)O)c2nc3ccccc3s2)cc1OC ?
NLRP3 yeast inh: 1; TIM10 inh: 19; V-ATPase pH: -1; tim23-1 inh: 33; tim10-1 inh: 71*; NALP1 yeast inh: 20; tim10-1 confirm: 41*

How did O=S(=O)(c1cccc(-c2cn3cc(Cl)ccc3n2)c1)N1CCOCC1 do in these assays?
NLRP3 yeast inh: -31; TIM10 inh: 22; V-ATPase pH: 2; tim23-1 inh: 36; tim10-1 inh: 42*; NALP1 yeast inh: -17; tim10-1 confirm: 32*

Results for CN(Cc1ccccc1)Cc1nc2c(c(=O)n(C)c(=O)n2C)n1Cc1ccc(Cl)cc1 ?
NLRP3 yeast inh: 0; TIM10 inh: 29; V-ATPase pH: 1; tim23-1 inh: 31; tim10-1 inh: 40*; tim10-1 confirm: 25

What do the screens show for `CC(=O)Nc1ccccc1C(=O)C(=O)Nc1ccc(C)c(C)c1`?
NLRP3 yeast inh: 6; TIM10 inh: 2; V-ATPase pH: 2; tim23-1 inh: 3; tim10-1 inh: -3; NALP1 yeast inh: 26

Results for CC1(C)CC2CC(C)(CN2C(=O)C23CCC(C)(C(=O)C2)C3(C)C)C1 (configuration not stated) ?
NLRP3 yeast inh: 4; TIM10 inh: -10; V-ATPase pH: -5; tim23-1 inh: 23; tim10-1 inh: 43*; NALP1 yeast inh: 29; tim10-1 confirm: 14

How did O=S(=O)(c1cccc(-c2cn3ccccc3n2)c1)N1CCCCC1 do in these assays?
NLRP3 yeast inh: 8; TIM10 inh: -2; V-ATPase pH: -2; tim23-1 inh: 30; tim10-1 inh: 23; NALP1 yeast inh: -7

How did COC(=O)c1cccc(NC(=S)N2CCN(c3ccccc3F)CC2)c1 do in these assays?
NLRP3 yeast inh: 33; TIM10 inh: 12; V-ATPase pH: 1; tim23-1 inh: 17; tim10-1 inh: 35; NALP1 yeast inh: 4

How did O=C(NC(=S)N1CCN(Cc2ccc3c(c2)OCO3)CC1)c1ccc(Cl)cc1 do in these assays?
NLRP3 yeast inh: 33; TIM10 inh: 9; V-ATPase pH: -2; tim23-1 inh: 40; tim10-1 inh: 7; NALP1 yeast inh: 28

What do the screens show for `CCN(CC(=O)NCc1cccs1)C(=O)c1cc(S(=O)(=O)N2CCCCC2)ccc1Cl`?
NLRP3 yeast inh: 18; TIM10 inh: 7; V-ATPase pH: -6; tim23-1 inh: 11; tim10-1 inh: -2

What do the screens show for `COc1ccc(-c2[nH]c(-c3ccc4c(c3)OCO4)nc2-c2ccccc2)cc1`?
NLRP3 yeast inh: -15; TIM10 inh: 22; V-ATPase pH: 0; tim23-1 inh: 49; tim10-1 inh: 54*; NALP1 yeast inh: 12; tim10-1 confirm: 28

How did COc1cc(NC(=O)CSc2nnnn2C2CCCC2)cc(OC)c1 do in these assays?
NLRP3 yeast inh: 1; TIM10 inh: 4; V-ATPase pH: 2; tim23-1 inh: -3; tim10-1 inh: 97*; NALP1 yeast inh: 2; tim10-1 confirm: -2

How did CNc1ccccc1C(C)(C)c1cc(-c2cccc(Br)c2)no1 do in these assays?
NLRP3 yeast inh: -2; TIM10 inh: 13; V-ATPase pH: -2; tim23-1 inh: 31; tim10-1 inh: 37; NALP1 yeast inh: -5

How did CC(C)(C)NC(=O)C12CC3CC(CC(Cl)(C3)C1)C2 do in these assays?
NLRP3 yeast inh: 16; TIM10 inh: 12; V-ATPase pH: 0; tim23-1 inh: 15; tim10-1 inh: 14; NALP1 yeast inh: 37

Results for S=C(NCCc1cccc(Cl)c1)NC1CCCCC1 ?
NLRP3 yeast inh: 31; TIM10 inh: 28; V-ATPase pH: 0; tim23-1 inh: 38; tim10-1 inh: 40*; NALP1 yeast inh: 1; tim10-1 confirm: 25

What do the screens show for `C=CCNC(=O)Nc1ccc2oc(C)nc2c1`?
NLRP3 yeast inh: 9; TIM10 inh: -4; V-ATPase pH: -4; tim23-1 inh: 7; tim10-1 inh: 2; NALP1 yeast inh: 16

What do the screens show for `C=CCNC(=S)NNc1nc2c(c(=O)[nH]1)C1(CCCCC1)Cc1ccccc1-2`?
NLRP3 yeast inh: 5; TIM10 inh: 39; V-ATPase pH: -2; tim23-1 inh: 31; tim10-1 inh: 52*; NALP1 yeast inh: 12; tim10-1 confirm: 42*

How did O=c1c(Cl)c(N2CCOCC2)cnn1-c1ncc(C(F)(F)F)cc1Cl do in these assays?
NLRP3 yeast inh: 7; TIM10 inh: -5; V-ATPase pH: 0; tim23-1 inh: 11; tim10-1 inh: 19; NALP1 yeast inh: 7

How did O=C(NCCO)c1cccc2c1-c1ccccc1C2=O do in these assays?
NLRP3 yeast inh: 2; TIM10 inh: 3; V-ATPase pH: 5; tim23-1 inh: -2; tim10-1 inh: 1; NALP1 yeast inh: 21

Results for COc1cccc(NC(=S)Nc2cc(C(=O)O)ccc2N2CC3CC(C2)c2cccc(=O)n2C3)c1 (configuration not stated) ?
NLRP3 yeast inh: 6; TIM10 inh: 2; V-ATPase pH: 0; tim23-1 inh: 5; tim10-1 inh: 12; NALP1 yeast inh: -2

How did COc1cc2c(cc1NC(=O)CSc1nc3ccccc3[nH]1)oc1ccccc12 do in these assays?
NLRP3 yeast inh: 4; TIM10 inh: 23; V-ATPase pH: 2; tim23-1 inh: 34; tim10-1 inh: 41*; NALP1 yeast inh: 36; tim10-1 confirm: -8

What do the screens show for `N#Cc1c(-c2ccccc2)nc(SCc2ccc(Cl)cc2)[nH]c1=O`?
NLRP3 yeast inh: 7; TIM10 inh: 11; V-ATPase pH: -2; tim23-1 inh: 16; tim10-1 inh: 23; NALP1 yeast inh: 18

How did Cc1sc2ncnc(N3CCN(CCOc4ccc(Cl)cc4)CC3)c2c1C do in these assays?
NLRP3 yeast inh: 12; TIM10 inh: 27; V-ATPase pH: 0; tim23-1 inh: 31; tim10-1 inh: 45*; NALP1 yeast inh: -3; tim10-1 confirm: 32*
